In PubChem BioAssay (NCI):
The panel holds about 83,000 compounds, 20% with a hit somewhere; the sample as a whole holds those more often.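 Values shown are percent growth following 48 h exposure of cells in 96-well plates to a single concentration of compound; below 10 was considered active.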 Unmarked numbers belong to inactive results. Activity calls are given as the source filed them.

What follows are compounds tested on MDA-MB-468 breast (assay: NCI-60 one-dose screen, 48 h (100 = growth as untreated, 0 = no growth, -100 = all killed)). Details: 10 µM unless noted.
For O=[P+](O)c1cccnc1, the growth was 99.1%. In the case of C/C(=C\c1ccn(-c2ccccc2N)n1)[C@@H]1C[C@@H]2O[C@]2(C)CCC[C@H](C)[C@H](O)[C@@H](C)C(=O)C(C)(C)[C@@H](O)CC(=O)O1, the growth is reported as 0% (active). With O=[N+]([O-])/C=C\c1ccc2c(c1)OCO2 the growth was 82%. For CC12CCC(=O)C=C1CCC1C2CCC2(C)C(C(=O)COC(=O)Cc3ccc(N(CCCl)CCCl)cc3)CCC12 (centres undefined), the growth was 64.1%.
